This is a sample that favours compounds with a hit; in the whole collection about 12% have one here.
BAZ2B block – qHTS Assay for Inhibitors of BAZ2B; Bromodomain adjacent to zinc finger domain protein 2B (Homo sapiens), Q9UIF8; AlphaScreen BAZ2B-H3K14Ac peptide displacement; 360,000 tested, 4.4% active; AID 504333, 2011; Potency, µM (series often up to 114 µM), inactives show at the highest dose activity change, negative = inhibition, hits mostly inhibitors; also: % is scaled to controls: 0 for no effect and ±100 for the full control effect; nearly all actives have a fitted effect of over 60% in size
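Protein-peptide AlphaScreen: BAZ2B 50 nM, b-H3K14Ac 50 nM, 1x PBS pH 7.4 + 0.01% Tween-20. Preincubation 30 min RT; cpd 30 min RT (top 110 uM); beads 20 min RT, light-protected.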
G9a block – qHTS Assay for Inhibitors of Histone Lysine Methyltransferase G9a; Histone-lysine N-methyltransferase EHMT2 (Homo sapiens), Q96KQ7; G9a H3K9 monomethylation, AlphaScreen, 2 h; Potency, µM (highest dose often 102 µM), inactives show at the highest dose activity, negative = inhibition, hits mostly inhibitors; 350,000 tested, 8.8% active; AID 504332, 2011; also: % is scaled to controls: 0 for no effect and ±100 for the full control effect; nearly all actives have a fitted effect of over 75% in size
Target sequence (Q96KQ7 913-1193 limits assumed): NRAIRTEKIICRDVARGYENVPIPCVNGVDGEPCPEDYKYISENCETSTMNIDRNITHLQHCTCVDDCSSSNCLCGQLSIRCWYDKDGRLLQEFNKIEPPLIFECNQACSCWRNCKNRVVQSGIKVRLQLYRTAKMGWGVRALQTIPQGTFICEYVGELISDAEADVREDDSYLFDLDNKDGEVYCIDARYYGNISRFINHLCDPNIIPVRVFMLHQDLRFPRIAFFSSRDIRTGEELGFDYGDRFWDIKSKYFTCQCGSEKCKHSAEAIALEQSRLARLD
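Signal arises when biotinylated H3K9 peptide, once monomethylated, bridges streptavidin donor and antibody-captured acceptor beads. Enzyme at 20 nM was preincubated 15 min with test compounds; peptide 500 nM and SAM 20 uM then reacted for 2 h.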
Sfp PPTase inh – qHTS Assay for Inhibitors of Bacillus subtilis Sfp phosphopantetheinyl transferase (PPTase). 4'-phosphopantetheinyl transferase ffp (Bacillus subtilis), Q9F4F7. Biochemical Sfp PPTase activity, qHTS. Potency, µM, inactives show largest response in the series, negative = inhibition, most hits filed as inhibitors. 310,000 tested, 3.5% active. AID 1490, 2009;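 also: the enzyme is Sfp with the accession as filed and its product quenches rhodamine fluorescence; 0% = enzyme reaction without inhibitor and -100% = no enzyme wells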
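Step 1, compound plus 15 nM Sfp-PPTase, 15 min, room temperature. Step 2, add rhodamine-CoA (5 uM) and BHQ-2-YbbR (12.5 uM). Step 3, read 525/598 nm fluorescence at 0 and 30 min.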
JMJD2A Tudor inh – qHTS Assay for Inhibitors of JMJD2A-Tudor Domain; Lysine-specific demethylase 4A (Homo sapiens), O75164; AlphaScreen JMJD2A-Tudor / H3K4me3 peptide binding; Potency, µM (top dose mostly 114 µM), for the others: top-dose activity change, negative = inhibition, usual class: inhibitors; 390,000 tested, 4.4% active; AID 504339, 2011; also: % is scaled to controls: 0 for no effect and ±100 for the full control effect; nearly all actives have a fitted effect of over 50% in size
L3MBTL1 block – qHTS Assay for the Inhibitors of L3MBTL1 | Lethal(3)malignant brain tumor-like protein 1 (Homo sapiens), Q9Y468 | AlphaScreen L3MBTL1–H3K9me1 peptide binding | Potency, µM (series often up to 57.1 µM), without a hit: at the highest dose activity, negative = inhibition, usual class: inhibitors | 230,000 tested, 0.66% active; also: % is scaled to controls: 0 for no effect and ±100 for the full control effect; nearly all actives have a fitted effect of over 60% in size
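AlphaScreen proximity signal between nickel-chelate acceptor and streptavidin donor beads (final 10 ug/mL) reports binding of 50 nM L3MBTL1 to 75 nM biotin-H3 K9me1 peptide; complex incubated with compounds 30 min at room temperature; cefsulodin titration as control.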
HP1b chromo inh – HTS for Inhibitors of HP1-beta Chromodomain Interactions with Methylated Histone Tails; AlphaScreen HP1-beta / biotin-H3K9me3 peptide binding; AID 540317, 2011; 390,000 tested, 0.56% active; Potency, µM (highest dose often 114 µM), for the others: at the highest dose activity change, negative = inhibition, usual class: inhibitors; Chromobox protein homolog 1 (Homo sapiens), P83916; also: nearly all actives have a fitted effect of over 70% in size
Target sequence (P83916 whole entry, looked up): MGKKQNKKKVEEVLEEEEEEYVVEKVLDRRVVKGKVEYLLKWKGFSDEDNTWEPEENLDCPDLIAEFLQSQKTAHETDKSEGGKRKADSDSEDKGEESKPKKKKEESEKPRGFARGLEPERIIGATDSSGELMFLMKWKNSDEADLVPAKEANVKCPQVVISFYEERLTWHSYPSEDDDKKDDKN
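Compound inhibition of the preformed complex between 50 nM HP1-beta and 50 nM biotinylated H3K9me3 peptide was read by AlphaScreen. Buffer was PBS pH 7.4 with 0.01% Tween-20. Incubations ran 30 min at room temperature, with 10 ug/mL donor/acceptor beads.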
Starred values were filed as active, the others as inactive; ? = inconclusive; . = not tested or not shown; ! = repeats disagree; [ ] = another dose, or the depositor's remark. Calls follow the shape of the dose curve; as a rule, active = well fitted curve in the direction sought with a large enough effect; inconclusive = small, poorly fitted or top-dose-only effect, or another doubt; inactive = no such curve, though single readings can be large; an effect the other way counts as inactive or inconclusive. Potency is read from the fitted curve at half-maximal effect.

SMILES	BAZ2B block	G9a block	Sfp PPTase inh	JMJD2A Tudor inh	L3MBTL1 block	HP1b chromo inh
CCCCCCCCC[n+]1cccc2c3ccccc3ccc21	8.7%	.	-9.3%	6.3%	11.0%	42.0%
CCN(CCCNC(=O)C1CCN(S(=O)(=O)N2CCOCC2)CC1)c1cccc(C)c1	-33.4%	35.5µM*	18.0%	?	-1.6%	7.5%
O=C1C(=O)N(C2CCN(S(=O)(=O)c3ccc(F)cc3)CC2)CCN1Cc1ccccc1	2.5%	7.6%[59 µM]	.	-2.9%	.	30.0%
CO[C@H]1C=CO[C@@]2(C)Oc3c(C)c(O)c4c(O)c(c5c(nc6cc(C)ccn65)c4c3C2=O)NC(=O)C(C)=CC=C[C@H](C)[C@H](O)[C@@H](C)[C@@H](O)[C@@H](C)[C@H](OC(C)=O)[C@@H]1C	?	-7.1%[59 µM]	8.5%	.	.	.
N#Cc1c(NC2CCCCC2)nc(-c2ccco2)c2c1CCCC2	7.3%	-10.6%[12.7 µM]	?	53.2%	.	29.4%
Cc1ccccc1C(=O)Nc1nc2nc(-c3ccccc3)cc(=O)n2[nH]1	?	-3.2%[59 µM]	.	-24.5%	.	42.8%
O=C1c2ccccc2NC2(CCCC2)N1O	-28.8%	35.5µM*	?	-13.0%	.	24.1%
CCN(CC)CCCNC(=O)c1ccc(OCC(=O)Nc2ccccc2C(F)(F)F)c(OC)c1	-5.0%	59.7%	-0.5%	-8.4%	.	27.7%
Cc1ccc(CSC2=Nc3ccccc3C3=NC(CC(=O)NCc4cccs4)C(=O)N23)c(C)c1 (centres undefined)	-11.2%	5.3%[59 µM]	.	?	.	14.2%
CCOC(CN1CCN(CC(C)C(=O)c2ccccc2)CC1)c1ccccc1 (centres undefined)	.	-49.9%[12.7 µM]	-2.3%	.	.	.
Cc1[nH]c2ccc(OCc3ccccc3)cc2c1CCN1C(=O)OC(C)(C)C1(C)O (centres undefined)	?	79.4µM*	-4.5%	?	.	-9.9%
COC(=O)NNC(=O)CCCOc1ccc(Cl)cc1Cl	8.5%	6.1%[59 µM]	11.2%	1.4%	9.2%	27.7%
O=C(CNCCc1ccccc1)Nc1ccc(C(=O)N2CCCCC2)cc1	39.8µM*	11.2µM*	-17.4%	22.4µM*	.	?
O=C(C[n+]1cccc(C(=O)N/N=C/c2ccc(Br)cc2)c1)c1ccccc1	-9.0%	1.41µM*	.	?	-1.0%	26.7%
COc1cccc(Oc2cc(NN3CCCCC3)c([N+](=O)[O-])cc2[N+](=O)[O-])c1OC	8.91µM*	39.8µM*	2.4%	?	?	-26.6%
CCOC(=O)N1CCC(N2CCN(S(=O)(=O)c3ccc4ccccc4c3)CC2)CC1	?	8.91µM*	?	0.891µM*	.	?
CNCCNS(=O)(=O)c1cccc2cnccc12	.	29.9µM*	-0.4%	.	.	.
CC(O)CCCCn1c(=O)c2c(ncn2C)n(C)c1=O (centres undefined)	.	18.9%[59 µM]	20.0%	.	.	.
CCCc1cc(-c2n[nH]c(=S)n2C(C)c2ccccc2)cs1 (centres undefined)	-35.9%	?	13.7%	-31.2%	.	-4.2%
C[C@@H]1NC(=O)N[C@@H]1CCCCCC(=O)O	.	.	.	1µM*	.	?
CC1(C)OC(=O)N(c2ccccc2)C12C=Cc1cc(Br)ccc1O2 (centres undefined)	3.7%	-5.7%[12.7 µM]	-6.3%	-15.7%	.	23.7%
COC(=O)c1c(NC(=O)CCc2ccc(C)o2)sc(C)c1C	-11.2%	?	20µM*	0.4%	.	30.0%
CN(C)c1ccc(/C=N/OC(=O)Nc2ccccc2)cc1	70.8µM*	-12.3%	0.6%	-34.3%	.	-6.1%
CN(CCCCCC(=O)/C=N/O)Cc1ccccc1	-0.5%	21.9%[59 µM]	17.2%	5.0%[57.1 µM]	0.0%	29.6%
Cc1ccc(NC(=S)NCC2CCCO2)cc1C (centres undefined)	-3.5%	-0.4%[59 µM]	6.1%	-2.8%	-5.5%	28.1%
SMILES	BAZ2B block	G9a block	Sfp PPTase inh	JMJD2A Tudor inh	L3MBTL1 block	HP1b chromo inh
COc1cccc(CNC(=O)c2ccc3oc(=O)n(Cc4ccccc4)c3c2)c1	-1.5%	?	.	-3.0%	.	36.5%
O=C(NCCCN1CCOCC1)c1cc(-c2ccco2)nc2ccccc12	.	.	.	50.1µM*	?	-6.2%
COc1ccc(S(=O)(=O)N2CCC(C(=O)N3CCc4ccccc4C3)CC2)cc1Cl	-2.6%	0.6%[59 µM]	-10.1%	-19.0%	.	22.7%
CCC(=O)N(Cc1cc(=O)[nH]c2ccccc12)c1ccccc1	-10.6%	.	-13.8%	?	-2.3%	-16.8%
CCOC(=O)C1=C(C)N(c2ccccc2)C(=O)/C1=C\c1cccs1	10µM*	?	15.1%	?	-16.5%	28.2µM*
COc1ccc(C2NC(=O)c3sc(=S)n(-c4ccccc4)c3N2)cc1 (centres undefined)	-11.7%	-42.9%[12.7 µM]	50.1µM*	-13.2%	.	25.3%
CC(C)C[C@@H](C=O)NC(=O)[C@H](CC(C)C)NC(=O)[C@H](CC(C)C)NC(=O)OCc1ccccc1	.	8.91µM*	-9.1%	.	.	.
CN1CCc2nc3sc(C(=O)C45CC6CC(CC(C6)C4)C5)c(N)c3cc2C1	?	2.24µM*	16.3%	-26.1%	-5.5%	-77.0%
C(=N\Nc1nc2ccccc2[nH]1)/c1ccc2c(c1)OCCO2	?	?	25.1µM*	?	-8.8%	-21.3%
O=C(CNC1CCCCCC1)Nc1ccccc1N1CCCCC1	?	?	?	1.41µM*	2.7%	?
COc1ccc(S(=O)(=O)Nc2cccnc2)c(C)c1C	-2.2%	14.7%[59 µM]	9.4%	-13.7%	4.2%	21.3%
CCCCn1c(=NC(=O)c2cccnc2)c(C(=O)OCC)cc2c(=O)n3ccccc3nc21	1.2%	0.5%[12.7 µM]	4.0%	-15.7%[57.1 µM]	2.1%	-12.4%
COc1cc(OC)cc(-c2nnc(Sc3ccc(C=O)cc3[N+](=O)[O-])o2)c1	?	25.1µM*	1.1%	.	-10.9%	.
C#CCSc1nc2sc3c(c2c(=O)n1-c1cccc(OC)c1)CCN(C(C)=O)C3	?	?	.	89.1µM*	.	-3.3%
CC(C)(C)NCCOCCOc1ccccc1-c1ccccc1	22.4µM*	3.55µM*	16.6%	1.78µM*	-8.6%	22.4µM*
O=C(O)c1ccc(S(=O)(=O)c2ccc3c(c2)C(=O)N(NC(=O)c2ccc(O)cc2)C3=O)cc1	?	-47.2%	17.1%	-11.3%[11.4 µM]	4.4%	46.3%
CCc1ccccc1Nc1nn2c(=O)c3ccc(C(=O)NCCCOC(C)C)cc3nc2s1	1.8%	-7.8%[12.7 µM]	.	-1.3%	8.2%	16.0%
c1ccc(-c2ccc(SCc3cccnc3)nn2)nc1	3.16µM*	11.5%	-18.6%	?	.	12.6%

Assay outcomes as filed in PubChem.
